Hits are enriched below; roughly 2.1% of the tested compounds scored in any of these assays.
IEC-6 cytotox = cytotoxicity in IEC-6 intestinal epithelial cells, primary screen, cytotoxicity control for KLF5 inhibitor project, cell-based, luminescence. IEC-6 cytotoxicity, luminescence viability. AID 1825, 2009. inhibition, % at 5 µM. hit rate 0.78% among 290,000; in the data active means inhibition above about 22%;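 further: 0% = plate median of test compound wells and 100% = cytotoxic reference compound wells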
KLF5 inh = KLF5 expression inhibitors, primary screen, DLD-1 cells, luminescence; DLD-1 KLF5 promoter-luciferase reporter; inhibition, % at 5 µM; hit rate 0.23% among 290,000; AID 1700, 2009;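 active means inhibition above a per-plate limit of that plate's mean compound inhibition plus 3 SD, cut at about 60% in these data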;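 further: 0% = DMSO wells and 100% = LY294002 at 200 µM; higher means less KLF5 promoter-driven luciferase light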
BaF3 parental = parental Ba/F3 cell viability inhibition, counter-screen for JAK2V617F inhibitor project, murine pro-B, CellTiter-Glo luminescence | CellTiter-Glo ATP luminescence | inhibition, % at 5.6 µM | hit rate 1.1% among 220,000;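 active means inhibition above a per-campaign cutoff, the mean inhibition of all tested compounds plus 3 SD, cut at about 27% in these data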;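 further: 0% = DMSO wells and 100% = JAK Inhibitor I control wells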
APP transl inh = inhibitors of APP translation via 5'UTR reporter, primary screen, APP 5'UTR luciferase, SH-SY5Y cells; hit rate 0.82% among 190,000; SH-SY5Y APP 5'UTR-luciferase reporter, luminescence; inhibition, % at 2 µM; AID 1285, 2008;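 active means inhibition above a set limit, derived from the sample mean plus 3 SD, cut at about 45% in these data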
Ba/F3 V617F tox = reduced viability of JAK2V617F-dependent Ba/F3 cells, primary screen, JAK2V617F inhibitor project, cell-based, Ba/F3 EpoR-JAK2V617F, luminescence; ATP luminescence; inhibition, % at 5.6 µM; hit rate 1.1% among 220,000; AID 1446, 2008;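 active means inhibition above the campaign mean plus 3 SD over all tested compounds, cut at about 24% in these data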;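 further: cytokine-independent growth of Ba/F3 cells driven by EpoR plus mutant JAK2; 0% = DMSO-treated cells and 100% = JAK inhibitor I control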
aSyn 5UTR inh = MLPCN primary screen, SNCA 5' untranslated region. alpha-synuclein 5'UTR reporter, inhibitor activity. inhibition, % (tested at 7.5 µM). hit rate 0.82% among 300,000; in the data active means inhibition above about 60%;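 further: H4 neuroglioblastoma cells stably carrying SNCA 5'UTR luciferase fusion; 0% = DMSO wells and 100% = positive control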
The depositor's hits bear a star; / = not tested or not shown.

SMILES | IEC-6 cytotox | KLF5 inh | BaF3 parental | APP transl inh | Ba/F3 V617F tox | aSyn 5UTR inh
O=C(c1cc([N+](=O)[O-])ccc1N1CCCCC1)N1CCc2ccccc21 | -3 | -7 | 7 | 42 | 3 | 81*
COCCn1cnc2cc(C)c(C)cc21 | 1 | 15 | 44* | 4 | 4 | -9
COc1cccc(-c2ccc(NC(=O)C3CCCN(Cc4cnn(C(C)C)c4)C3)cc2)c1 (centres undefined) | -4 | -43 | / | / | / | -28
COc1ccc(/C=C/C(=O)O)cc1S(=O)(=O)N1CCC(C)CC1 | 4 | 6 | -6 | / | -2 | -6
Oc1cccc(/C=N/NC(=S)NCCN2CCOCC2)c1O | -3 | -26 | 0 | 3 | 0 | -7
CCCn1c(=O)c2sccc2n2c(CCCC(=O)NC3CCN(Cc4ccccc4)CC3)nnc12 | 1 | -2 | / | / | / | 7
COc1ccc(N2CCN(S(=O)(=O)c3c(C)n(C)c(=O)n(C)c3=O)CC2)cc1 | 4 | -18 | / | / | / | -5
CCC(=O)c1c(CC)c2n3c1CC[C@H]3CCC2 | / | / | / | / | / | 5
Cc1ccc(N/C(N)=N/c2nc(C)cc(C)n2)cc1 | 6 | 13 | 4 | 4 | -1 | -4
Cc1cc(C)n(CCNC(=O)c2ccc3c(c2)OCO3)n1 | -2 | -17 | / | / | / | -14
CCOC(=O)c1[nH]c(C=O)c(C(=O)OCC)c1C | -4 | 42 | 3 | 91* | 4 | 2
CCc1n(CC(O)COCC2CC=CCC2)c2ccccc2[n+]1C (centres undefined) | 0 | -27 | 35* | -2 | 26* | 11
CCOC(=O)C(CN1CCCC1)c1ccccc1 (centres undefined) | / | / | / | / | / | 5
CC(C)(C)c1ccc(Cn2c(=N)n(CC(O)c3ccco3)c3ccccc32)cc1 (centres undefined) | -3 | -45 | 17 | 9 | 23 | 101*
COC(=O)c1ccc2nc(Nc3nc4c(F)cc(F)cc4s3)sc2c1 | 10 | 92* | 6 | 4 | 2 | -12
CCCCC(=O)Nc1cc(OCC)c(NC(=S)NC)cc1OCC | 2 | -25 | 62* | 0 | 24* | 8
Cc1ccc(-c2c[n+](CC(=O)c3ccc(Br)cc3)c3n2CCCCC3)cc1 | 3 | -8 | 69* | -16 | 77* | 19
CCCCc1ccc(N/C(N)=N/c2nc(C)cc(C)n2)cc1 | 12 | -3 | 35* | / | 41* | 41
CCOc1cc(CNCCc2ccc(S(N)(=O)=O)cc2)ccc1OCC(=O)NC1CCCCC1 | -2 | -13 | 2 | 65* | -3 | 8
CCOc1ccc(NC(=O)CC(=O)Nc2ccc(OCC)cc2)cc1 | 0 | -19 | / | / | / | -15
Cc1cccc(C(=O)O/N=C/c2c(N3CCOCC3)n(C)c3ccccc23)c1 | -2 | -20 | 0 | 17 | -2 | 72*
CC(C)NC(=O)NC(=O)COc1cccc2c1OC(C)(C)C2 | 0 | -14 | 3 | -5 | 0 | 15
Cc1c(C(=O)C(=O)N2CCN(Cc3ccc4c(c3)OCO4)CC2)c2ccccc2n1C | -1 | -17 | / | / | / | 12
COc1ccc(C2=Nn3c(nnc3-c3ccncc3)SC2)cc1OC | 0 | -2 | 1 | 9 | 0 | 72*
COC(=O)CCCCCCCCCC[N+]1(C)CCCCC1 | 8 | 30 | 2 | 2 | 1 | -2
SMILES | IEC-6 cytotox | KLF5 inh | BaF3 parental | APP transl inh | Ba/F3 V617F tox | aSyn 5UTR inh
COc1ccc(N=C2CC(C)(C)CC(=O)/C2=C(/O)c2ccccc2)cc1 | -4 | -17 | 8 | -7 | -1 | 3
CC(=O)NC(CC(=O)OC(C)C(=O)Nc1ncc(Cl)cc1Cl)c1ccccc1 (centres undefined) | -7 | -16 | / | / | / | 3
CCCOCc1ccc(O)c2ncccc12 | 2 | 16 | 3 | / | -4 | 46
Cc1ccc(S(=O)(=O)Oc2ccccc2/C=N/N=C(N)N)cc1 | 2 | 3 | 4 | 20 | 2 | -18
COc1cc2cc(/C=C/C(=O)c3ccco3)c(Cl)nc2cc1OC | -2 | -27 | 5 | 50* | 2 | 6
O=C(/C=C/c1ccccc1)Nc1ccc2c(c1)OCCO2 | 0 | -51 | 6 | -152 | -1 | 55

High-throughput results as filed in PubChem BioAssay.
